High-throughput results: PubChem, Paczesny and Yang Labs, IUPUI and University of Michigan
The entries come from a sample that favours hits as a whole.
ST2 IL33 inh: blocks human ST2 binding to IL-33. hit rate 2.3% among 78,000. AlphaLISA ST2-Fc/biotin-IL-33 interaction, 1 h. inhibition, % for hits at 17 µM. AID 1259354; in the data active = inhibition above about 30%
Target sequence (Q01638 whole entry, looked up): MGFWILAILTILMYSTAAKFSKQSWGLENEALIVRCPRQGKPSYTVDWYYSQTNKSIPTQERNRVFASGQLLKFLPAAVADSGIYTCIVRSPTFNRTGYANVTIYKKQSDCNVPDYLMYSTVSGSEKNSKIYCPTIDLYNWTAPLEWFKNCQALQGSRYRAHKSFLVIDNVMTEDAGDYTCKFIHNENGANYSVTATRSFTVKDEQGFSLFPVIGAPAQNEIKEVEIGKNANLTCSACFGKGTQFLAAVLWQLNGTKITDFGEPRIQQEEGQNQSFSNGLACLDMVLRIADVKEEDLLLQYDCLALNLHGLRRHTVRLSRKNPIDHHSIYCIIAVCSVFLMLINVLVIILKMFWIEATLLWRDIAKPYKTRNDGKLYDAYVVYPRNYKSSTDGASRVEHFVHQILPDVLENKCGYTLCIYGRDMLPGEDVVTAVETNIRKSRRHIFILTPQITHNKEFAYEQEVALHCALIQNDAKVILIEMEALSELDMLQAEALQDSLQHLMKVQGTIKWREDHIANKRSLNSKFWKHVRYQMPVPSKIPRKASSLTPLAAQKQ
* marks the source's active call; other numbers are inactive results; i = inactive.

SMILES | ST2 IL33 inh
COc1cc(C(=O)Nc2ccc(Nc3nc(C)cc(Nc4ccccc4)n3)cc2)cc(OC)c1OC | i
CCCCCN1C(=O)C(=O)c2cc(Br)ccc21 | 46%*
CCN(CC)CCn1ccnc1-c1cc2ccc(F)cc2[nH]c1=O | i
Oc1c(C=NCCc2ccccc2)[nH]c2ccc(Br)c(Cl)c12 | 32%*
Cc1cccc(Nc2nnc(Cc3ccccc3Cl)c(=O)[nH]2)c1 | i
Cc1cccc(OCC(=O)Nc2sc3c(c2C#N)CCC3)c1C | i
CN1C(=O)c2ccc(NC(=O)CN3C(=O)c4ccccc4S3(=O)=O)cc2C1=O | i
Cc1ccc(N=C2c3cc([N+](=O)[O-])ccc3-c3ncccc32)cc1 | i
O=C1/C(=C/c2ccccc2O)N=C2CCCCCN12 | 39%*
CCOc1ccc(-c2csc(/C(C#N)=C/c3ccc(N(C)C)cc3)n2)cc1 | 65%*
CC(=O)CSc1nc(-c2cccs2)cc(C(F)(F)F)c1C#N | i
CCOc1ccc(C(=O)Nc2c(C)cc(Br)cc2C)cc1[N+](=O)[O-] | i
CN(CC(=O)NCc1cccs1)S(=O)(=O)c1ccc2c(c1)CCC(=O)N2 | i
Nc1ncnc2nc(Sc3ncnc4ccccc34)[nH]c12 | i
O=[N+]([O-])c1ccc(C(=Nc2ccccc2)NO)cc1 | i
Cc1ccc(NC2=NS(=O)(=O)c3ccccc32)c([N+](=O)[O-])c1 | i
COc1ccc(-c2cc(-c3ccccc3)nc(Br)c2C#N)cc1 | i
CCOC(=O)c1c(NC(=O)COc2ccc(Cl)cc2Br)sc(C)c1C | i
C=CCN(Cc1cccc(OC)c1)C(=O)c1cccc(-c2noc(C)n2)c1 | i
O=[N+]([O-])c1cccc(C=Nc2ccccc2Cl)c1O | i
CC(C)CN1CC(C(=O)NCCc2n[nH]c3c2CCCC3)CC1=O (stereo unspecified) | i
Cc1cc(CN(C)Cc2cnn(C)c2C)oc1C | i
CCN(Cc1noc(C)n1)C(=O)CC1C(=O)NCCN1CC1CCCCC1 (stereo unspecified) | i
CN(C)CCNC(=O)C1CC(=O)N(C2CCCCCC2)C1 (stereo unspecified) | i
O=C1CSC(c2ccccc2Cl)N1c1ccccc1 (stereo unspecified) | i
SMILES | ST2 IL33 inh
COc1cc(C=Nc2c(-c3ccco3)nc3ccc(Cl)cn23)ccc1O | 43%*
C=CCn1cc(CN2CCC(O)(c3ccccc3C)C2)c(C)n1 (stereo unspecified) | i
Nc1nnc(SCC(=O)N2c3ccccc3Sc3ccccc32)s1 | i
CC(=O)N1CCN(c2ccc([N+](=O)[O-])c(NC(C)C34CC5CC(CC(C5)C3)C4)c2)CC1 (stereo unspecified) | i
CN(C)c1ccc(Nc2cccc3nccnc23)cc1 | 84%*
Oc1cccc(C=Nc2ccc(Cl)c(Cl)c2)c1O | i
Cc1cc(NC(=O)Cn2c(=O)n(-c3ccc(Cl)c(Cl)c3)c(=O)c3c(C)c(C)sc32)n[nH]1 | i
O=C(O)C[C@@H]1CCN(C(=O)Cc2cccs2)C[C@@H]1CCN1CCOCC1 | 54%*
O=C1OC(c2ccc([N+](=O)[O-])cc2)=N/C1=C\c1ccccc1 | i
CCOc1ccc2sc(C=NCCc3ccccn3)c(O)c2c1 | i
O=C1Nc2ccccc2/C1=C/C(=O)c1ccc(Cl)cc1 | 32%*
CCCOc1ccc(C(=O)N2CCOCC2)cc1OC | i
COc1cc(C)c(Cl)cc1S(=O)(=O)N1CCN(c2nc(C)cc(N3CCCC3)n2)CC1 | i
O=C(c1ccc2nc3ccc(Cl)cc3c(=O)n2c1)N1CCN(c2ncccn2)CC1 | i
COc1ccc(N2CC(NC(=O)c3ccco3)CC2=O)cc1 (stereo unspecified) | i
O=C1c2ccccc2C(=O)N1CCc1ccccc1 | i
COc1ccc2cc3cc(C(=O)Nc4ccc(OC)c(Cl)c4)sc3nc2c1 | 38%*
CCCc1nnc(NC(=O)CCN2C(=O)CCC2=O)s1 | i
O=C(O)c1cn(-c2cc(C(F)(F)F)ccc2Cl)c(=O)c2ccccc12 | i
COc1cc(/C=C2/C(=O)NN(c3ccc(Cl)cc3)C2=O)cc([N+](=O)[O-])c1O | i
CC1=NN(c2ccccc2)C(=O)/C1=C/c1cccc(C(=O)O)c1 | i
O=C1CC(N2CCOCC2)C(=O)N1c1cccc(Cl)c1 (stereo unspecified) | i
Nc1ccc(Oc2ccc(N)c(N)c2)cc1 | 44%*
Fc1cccc(-c2nnc3n2N=C(c2ccc(Cl)s2)CS3)c1 | 30%*
COc1ccc2c(C)c(C(=O)O)oc2c1 | i
CCOc1ccc(-n2c(=O)c3sccc3n(CC(=O)Nc3cccc(Cl)c3)c2=O)cc1 | i
CCc1nc(CN(C)CC2COc3ccccc3O2)c(C)[nH]1 (stereo unspecified) | i
